This note sets out measurements from PubChem BioAssay.

Active and inactive are the calls of the source. Unless noted, the rule behind the calls is not given here.

Test [1] concerns Wnt5a (protein binding on small-molecule microarray). The experiment in a line: small molecules binding Wnt5a protein – biophysical, small-molecule microarray, 635/667 nm fluorescence, primary screen (AID 1142).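 Note: fluorescence read at 667 nm with signal to noise per printed feature.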 Conditions: 635 nm fluorescence, higher = more signal.
Test [2] can be described thus: ATP-based viability of Huh7 replicon cells – cell-based, CellTiter-Glo luminescence, basal, 48 h, cytotoxicity control for HCV replication inhibitor project, primary screen (AID 1143).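 Note: Huh7 hepatoma cells carrying a hepatitis C replication reporter with no stimulus; test concentration not given here.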 Conditions: higher = more signal, called active from +8 up or from −8 down.
The nature of test [3]: Pseudomonas biofilm growth suppression – PAO1 strain, BacTiter-Glo luminescence, LB-PBS, primary screen (AID 1144). The conditions noted are these: P. aeruginosa PAO1 biofilm, 12 h, higher = more signal.
Test [4] is described as follows: basal CRE-LacZ reporter activity in PC12 – cell-based, unstimulated, primary screen (AID 1145). Conditions: no forskolin, luminescence, 4.5 h, higher = more signal, called active from +8 up or from −8 down.
Test [5] in a line: forskolin-driven CRE-LacZ activity in PC12 – cell-based, CRE-LacZ reporter, forskolin-stimulated, primary screen (AID 1146).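 Note: PC12 cells with 6xCRE LacZ reporter stimulated by forskolin 10 µM; beta-galactosidase reporter signal reflecting CREB driven transcription.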 Conditions: luminescence, 4.5 h, higher = more signal, called active from +8 up or from −8 down.
In test [6] the target is Streptavidin (Streptomyces avidinii) (UniProt P22629). The experiment in a line: compounds binding control protein streptavidin – biophysical, small-molecule microarray, 635/667 nm fluorescence, artefact control for SMM compound annotation, primary screen (AID 1147).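 Note: signal reflects streptavidin binding to arrayed compounds as a control protein.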 The conditions noted are these: higher = more signal.
Sequence of Streptavidin (Streptomyces avidinii) (P22629 whole entry, looked up): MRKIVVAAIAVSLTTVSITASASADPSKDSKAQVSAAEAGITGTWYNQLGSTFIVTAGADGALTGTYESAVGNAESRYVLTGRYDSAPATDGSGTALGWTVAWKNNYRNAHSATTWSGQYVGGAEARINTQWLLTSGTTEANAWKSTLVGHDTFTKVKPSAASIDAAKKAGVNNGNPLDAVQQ
A short description of test [7]: probe aInhba binding on compound microarray – biochemical, small-molecule microarray, 635/667 nm fluorescence, primary screen (AID 1148).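 Note: score merges 667nm spot fluorescence with signal-to-noise for antibody binding to printed compounds.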 Conditions: higher = more signal.
Test [8] deals with Torsin-1A (Homo sapiens) (UniProt O14656). The experiment in a line: TOR1A wild-type binding on microarray – cell lysate, small-molecule microarray, lysate, 635/667 nm, primary screen (AID 1149). The conditions noted are these: COS7 hTOR1A-WT lysate, 635 nm fluorescence, higher = more signal.
Sequence of Torsin-1A (Homo sapiens) (O14656 whole entry, looked up): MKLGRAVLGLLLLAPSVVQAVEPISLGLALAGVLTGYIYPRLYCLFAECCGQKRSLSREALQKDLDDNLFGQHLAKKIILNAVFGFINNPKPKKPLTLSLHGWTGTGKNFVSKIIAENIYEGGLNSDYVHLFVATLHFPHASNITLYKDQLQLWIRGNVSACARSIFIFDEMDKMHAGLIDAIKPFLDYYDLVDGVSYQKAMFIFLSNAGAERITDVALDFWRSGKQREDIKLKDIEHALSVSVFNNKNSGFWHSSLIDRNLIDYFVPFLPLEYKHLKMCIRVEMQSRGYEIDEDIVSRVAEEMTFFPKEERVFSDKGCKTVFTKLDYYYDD
Test [9] has the same target. The test can be described thus: torsin A mutant lysate binding on microarrays – cell lysate, small-molecule microarray, COS7 lysate, 635/667 nm fluorescence, primary screen (AID 1150).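 Note: score pools 667 nm emission and signal to noise measuring lysate protein binding.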 The conditions noted are these: COS7 hTOR1A mutant lysate, 635 nm fluorescence, higher = more signal.
For test [10], the system named is Sonic hedgehog protein (Shh). The test can be described thus: Sonic hedgehog microarray binding compounds – biochemical, small-molecule microarray, 635/667 nm fluorescence, primary screen (AID 1151).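 Note: Shh protein binding to compounds spotted on small-molecule microarray slides; score combines spot fluorescence intensity with signal-to-noise across triplicate slides.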 The conditions noted are these: 635 nm fluorescence, higher = more signal.

As to `CO[C@H]1COC(=O)[C@@H](C)COC(=O)[C@H](C)NC(=O)CC=C[C@H]1C`, the composite z-score in test [1] is 0.0392; in test [6] it was -0.639; in [7], -0.176; with Torsin-1A (Homo sapiens) [8], 1.15; with Torsin-1A (Homo sapiens) [9], 0.991; in [10], 1.6. In addition, the z-score in test [2] is -0.378 (inactive); in test [3], 0.371 (inactive); in [4], -0.115 (inactive); in test [5], -0.959 (inactive).

Turning to `CCCNC(=O)OC[C@H]1O[C@H](CCON=C(C)CCN2CCCc3nc(C)c(C)cc32)C=C[C@@H]1Oc1ccc(OC)cc1`, the composite z-score in [1] was 0.146; in test [6] it was 0.668; in [7], 0.0028; with Torsin-1A (Homo sapiens) [8], 0.182; in the test with Torsin-1A (Homo sapiens) [9] it was -0.0347; in test [10], 0.368. The z-score in test [2] is -2.37 (inactive); in test [3] it was -0.489 (inactive); in test [4] it was 2.72 (inactive); in test [5] it was 0.367 (inactive).

Turning to `O=c1n(Cc2cc3c(cc2Cl)OCO3)c(=O)n2n1CC[C@@H]1C(=NOCc3ccccc3)[C@H]3O[C@H]3[C@@H](O)[C@@H]12`, the composite z-score is 0.141 in test [1]; 0.767 in test [6]; -0.0509 in test [7]; 0.582 with Torsin-1A (Homo sapiens) [8]; 0.223 in the test with Torsin-1A (Homo sapiens) [9]; 0.365 in [10]. The z-score was -0.742 (inactive) in test [2], 0.692 (inactive) in test [3], 0.16 (inactive) in test [4] and 1.87 (inactive) in test [5].

Turning to `CCCNC(=O)OC[C@H]1O[C@H](CCON=Cc2ccc(C(=O)N3[C@H](c4ccc(C)cc4)[C@@H](C)CC[C@H]3C(=O)OC)cc2)C=C[C@@H]1Oc1ccc(OC)cc1`, the composite z-score in test [1] was 0.157; in test [6], 0.0335; in test [7] it was -0.105; in the test with Torsin-1A (Homo sapiens) [8], 0.436; with Torsin-1A (Homo sapiens) [9] it was 0.853; in test [10], 0.396. Besides, the z-score in test [2] is -1.73 (inactive); in test [3], 0.0699 (inactive); in test [4] it was 2.55 (inactive); in test [5], 1.16 (inactive).

Consider `Cc1ccc(S(=O)(=O)N[C@H]2COC(=O)CC=C[C@@H](C)COC(=O)CC=C[C@@H]2C)cc1`, for which the composite z-score in test [1] was -0.0032; in [6], 0.407; in test [7] it was -0.0645; with Torsin-1A (Homo sapiens) [8], 0.346; with Torsin-1A (Homo sapiens) [9], -0.534; in test [10], 1.92. The z-score is 0.319 (inactive) in test [2], -0.748 (inactive) in test [3], -0.0223 (inactive) in test [4] and 0.113 (inactive) in [5].

As to `COC(=O)C=CCCc1coc(C=CCNC(=O)OC)n1`, the composite z-score in [1] is 0.4; in test [6] it was 0.0242; in test [7], 0.432; with Torsin-1A (Homo sapiens) [8], 0.583; in the test with Torsin-1A (Homo sapiens) [9], 0.205; in [10] it was 1.15. Also, the z-score was -0.0328 (inactive) in test [2], -0.0662 (inactive) in test [3], 0.38 (inactive) in test [4] and 0.702 (inactive) in test [5].

On to `COC(=O)CC=C[C@@H](C)[C@@H](C=NO[C@H](C)c1cn([C@H](CO)Cc2ccccc2)nn1)NS(=O)(=O)c1ccc(C)cc1`, for which the composite z-score is -0.0374 in test [1]; 0.912 in test [6]; -0.0531 in test [7]; 0.708 with Torsin-1A (Homo sapiens) [8]; 1.8 with Torsin-1A (Homo sapiens) [9]; 0.285 in test [10]. Further, the z-score in test [2] is -1.29 (inactive); in [3] it was 0.92 (inactive); in test [4], 1.98 (inactive); in test [5], 0.767 (inactive).

For the compound `C[n+]1ccc(-c2ccc(CO)cc2)cc1`, the composite z-score is -0.0113 in test [1]; 2.72 in test [6]; -0.0209 in test [7]; 0.565 with Torsin-1A (Homo sapiens) [8]; 1.67 with Torsin-1A (Homo sapiens) [9]; 2.14 in test [10]. The z-score in test [2] was 0.0559 (inactive); in test [3], 0.466 (inactive); in test [4] it was 0.919 (inactive); in test [5], 0.723 (inactive).

Consider `CO[C@H]1COC(=O)CC=C[C@@H](C)[C@H](NS(=O)(=O)c2ccc(C)cc2)COC(=O)CCC[C@@H]1C`, for which the composite z-score in [1] was 0.118; in test [6] it was 0.439; in test [7] it was -0.239; with Torsin-1A (Homo sapiens) [8] it was 0.815; with Torsin-1A (Homo sapiens) [9] it was 0.819; in test [10], 0.417. Moreover, the z-score was -0.279 (inactive) in test [2], -0.365 (inactive) in [3], -1.13 (inactive) in [4] and -0.198 (inactive) in test [5].

With `COC(=O)[C@H]1O[C@@H](c2c(OC)c(OC)c(C)c(OC)c2OC)[C@H](C)[C@@H](O)[C@H]1C`, the composite z-score in [1] was 0.2; in test [6], 0.353; in test [7], 0.141; with Torsin-1A (Homo sapiens) [8], 0.859; in the test with Torsin-1A (Homo sapiens) [9], 0.295; in test [10] it was 0.434. For the same compound, the z-score in test [2] is 0.299 (inactive); in [3], -0.895 (inactive); in test [4], 0.564 (inactive); in test [5], 1.12 (inactive).

As to `C[C@@H]1C=CCC(=O)OC[C@H]2O[C@@H](C=C[C@@H]2O)[C@H](C)C=CCC(=O)OC1`, the composite z-score in test [1] is 0.0051; in test [6], -0.224; in test [7] it was -0.206; in the test with Torsin-1A (Homo sapiens) [8], 2.73; in the test with Torsin-1A (Homo sapiens) [9], 1.98; in test [10], 2.16. Further, the z-score in test [2] is -1.05 (inactive); in test [3] it was -1.11 (inactive); in test [4] it was 0.344 (inactive); in [5], -0.812 (inactive).

With `CCN1C(=O)[C@H]2[C@H]3[C@H](O)[C@H](O)CC(=O)[C@H]3CC[C@H]2C1=O`, the composite z-score in test [1] is 0.113; in [6] it was -0.0154; in [7] it was -0.225; in the test with Torsin-1A (Homo sapiens) [8] it was 1.06; in the test with Torsin-1A (Homo sapiens) [9], 0.386; in test [10], 0.593. Besides, the z-score in test [2] is 0.89 (inactive); in [3], -0.212 (inactive); in test [4] it was -0.293 (inactive); in [5], -0.733 (inactive).
